PubChem BioAssay AID1851 (National Center for Advancing Translational Sciences (NCATS), 2009)
“And” between values parts separate entries of the source, which are not always exact repeats. Identical values can stand only once. About 4,000 (25%) of roughly 16,000 compounds were called active. Roughly 26% stayed inconclusive and do not appear here. Only a sample is shown. Unmarked numbers belong to inactive results. Calls follow the shape of the dose curve; as a rule, active = well fitted curve in the direction sought with a large enough effect; inconclusive = small, poorly fitted or top-dose-only effect, or effect the other way; inactive = no such curve, though single readings can be large or run the other way.
% is scaled to controls: 0 for no effect and ±100 for the full control effect.

What follows are molecules tested against Cytochrome P450 2C9 (Homo sapiens) (UniProt P11712) (assay: Cytochrome panel assay with activity outcomes). Conditions: recombinant CYP, pro-luciferin dealkylation, luminescence, p450-cyp2c9; series mostly up to 57.1 µM; activity, negative = inhibition: at the top concentration.
Cytochrome P450 2C9 (Homo sapiens), sequence (P11712 whole entry, looked up): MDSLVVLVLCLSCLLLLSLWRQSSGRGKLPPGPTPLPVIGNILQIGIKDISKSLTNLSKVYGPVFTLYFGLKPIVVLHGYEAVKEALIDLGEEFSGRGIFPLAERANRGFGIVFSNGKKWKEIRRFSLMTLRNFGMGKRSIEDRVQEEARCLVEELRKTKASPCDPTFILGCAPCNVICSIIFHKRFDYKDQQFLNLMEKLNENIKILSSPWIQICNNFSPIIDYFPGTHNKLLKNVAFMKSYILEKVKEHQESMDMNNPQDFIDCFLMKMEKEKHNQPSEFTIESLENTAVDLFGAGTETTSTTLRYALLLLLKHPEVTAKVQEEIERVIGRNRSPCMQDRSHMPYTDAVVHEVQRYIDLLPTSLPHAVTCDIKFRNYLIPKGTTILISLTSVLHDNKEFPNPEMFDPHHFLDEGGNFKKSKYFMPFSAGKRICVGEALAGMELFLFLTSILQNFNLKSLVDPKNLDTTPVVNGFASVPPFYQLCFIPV
For `COCC(=O)N1CCC2(CCCN(C(=O)Nc3ccc(OC)cc3)C2)CC1`, the “activity, negative = inhibition” value was 7.89%. `CCOC(=O)N/N=C1/C[C@@H](O)[C@@H](O)[C@@H]2[C@@H]3C(=O)N(Cc4ccccc4)C(=O)[C@H]3CC[C@@H]12` showed an activity, negative = inhibition of 23.5% [at 11.4 µM]. In the case of `COc1ccc(C(=O)N2CCC3(CCCN(C(=O)Nc4cccc(F)c4)C3)CC2)cc1`, the “activity, negative = inhibition” value is reported as -11.2%. `CCN(CC)CCNc1ccc(CO)c2sc3ccccc3c(=O)c12` showed an activity, negative = inhibition of 9.87% [at 25.6 µM]. In the case of `Cc1ccccc1C(=O)Nc1cccc(NC(=S)NC(=O)c2cccs2)c1`, the AC50 is reported as 3.55 µM (active). For `CCOC(=O)C1=C(c2ccccc2)N=c2s/c(=C\c3cccc(O)c3)c(=O)n2C1c1cccs1` (stereo not given), the “activity, negative = inhibition” value was -16.1%. In the case of `COc1ccc(OC)c(C2CC(=O)C3=C(C2)NC(=O)CC3c2ccc(O)c(OC)c2)c1` (stereo not given), the AC50 is reported as 11.2 µM (active). For `CCCCNC(=O)NS(=O)(=O)c1ccc(C(=O)OC(C)C)o1`, the AC50 was 2.82 µM (active). `COc1ccccc1-c1nc(NCc2cccnc2)c2ccccc2n1` gave an activity, negative = inhibition of 5.64% [at 2.29 µM]. For `CN1CCC2(CC1)C1CN(C)CC=C1C(C#N)=C(N)C2(C#N)C#N` (stereo not given), the “activity, negative = inhibition” value was -21.5%. `CC(C)(C)c1ccc(NS(=O)(=O)c2ccc(N)cc2)cc1` was tested, and the activity, negative = inhibition was -10.7% [at 11.4 µM]. `CCC(=O)c1ccc2c(c1)N(CCCN(C)C)c1ccccc1S2` was tested, and the “activity, negative = inhibition” value was 8.42%. With `CC(CP(=O)(O)O)NC(=O)Cc1ccccc1` (stereo not given) the “activity, negative = inhibition” value was -17.6%. With `COc1cc(C(=O)OC(C)C(=O)Nc2ccc3c(c2)OCO3)ccc1OCc1c(C)noc1C` (stereo not given) the AC50 was 11.2 µM (active). In the case of `COc1cc2c(cc1OC)CN(C(=S)Nc1ccccc1)CC2`, the AC50 is reported as 4.47 µM (active). For `COc1ccccc1NC(=O)N1CCC(c2nnc(SCC(N)=O)n2C)CC1`, the AC50 was “inactive”. Work on `c1ccc(Nc2ncnc3ccc(-c4cccnc4)cc23)cc1` yielded an activity, negative = inhibition of 5.26% [at 2.29 µM]. For `O=C(c1cc(C(F)(F)F)cc(C(F)(F)F)c1)N1CCC2(CC1)CCN(c1ccccn1)CC2`, the “activity, negative = inhibition” value was 9.59%. `COc1ccc(-c2nc(-c3cccc(C)c3)nc(N3CCN(C)CC3)c2C#N)cc1` was tested, and the AC50 was 7.94 µM (active). In the case of `CCCS(=O)(=O)N1CCN(CC2CC=CCC2)CC1` (stereo not given), the “activity, negative = inhibition” value is reported as -43.6%. `COc1cnc(SCc2ccc(Cl)cc2)nc1Cl` was tested, and the AC50 was 22.4 µM (active). `Clc1ccccc1-c1ccc2ncnc(NC3CCNCC3)c2c1` gave an activity, negative = inhibition of 20.4% [at 2.29 µM]. For `COc1ccc(-c2cc(C(=O)Nc3cc(OC)c(OC)c(OC)c3)no2)cc1OC`, the “activity, negative = inhibition” value was -6.73%. In the case of `CCCOc1ccc(C(=O)NNC(=S)NC(=O)CC)cc1`, the “activity, negative = inhibition” value is reported as -24.3%. Work on `CC(C)(C)c1ccc(O)c(CN(Cc2c(O)ccc3ccccc23)C2CCCCC2)c1` yielded an activity, negative = inhibition of -19% [at 11.4 µM]. `C=CCc1cc(C=O)cc(OC)c1OCc1ccc(Cl)cc1` was tested, and the AC50 was 8.91 µM (active). In the case of `O=S(=O)(NCc1cc(-c2ccc(Cl)cc2)no1)c1ccc(Cl)cc1`, the AC50 is reported as 3.98 µM (active). `FC(F)(F)c1nc2ccccc2nc1N/N=C/c1ccc(Cl)cc1` was tested, and the “activity, negative = inhibition” value was -20.4%. Work on `COc1ccc(CNc2ncncc2-c2cccc(NS(C)(=O)=O)c2)c(OC)c1` yielded an activity, negative = inhibition of -18.5% [at 2.29 µM]. `O=C(O)c1cc(=O)[nH]c(SCc2ccccc2)n1` gave an activity, negative = inhibition of -7.95% [at 11.4 µM]. With `O=C(c1cccc(F)c1)N1CCC2(CCCN(c3ccccc3)C2)CC1` the AC50 was 10 µM (active). With `C#CCSc1nncn1C(=O)/C=C/c1ccccc1` the AC50 was 3.98 µM (active). For `Cn1cccc1C(=O)N1CCC2(CC1)CN(Cc1cc(C(F)(F)F)cc(C(F)(F)F)c1)C2`, the AC50 was 15.8 µM (active). With `COc1ccc2[nH]c(-c3ccccc3)c(CCNC(C)=O)c2c1` the AC50 was 15.8 µM (active). For `Cc1ccc(C(c2ccc(C)o2)c2cccc([N+](=O)[O-])c2O)o1`, the AC50 was 1.26 µM (active). Molecule `O=C(O)CC1(CC(=O)O)Nc2ccccc2SC1=O` has an activity, negative = inhibition of -2.99% [at 11.4 µM]. For `C=CCn1c(Cc2c[nH]c3ccccc23)nnc1SCC(=O)NCc1ccccc1`, the AC50 was 14.1 µM (active). With `c1ccc(SCCc2ccncc2)cc1` the AC50 was 1.12 µM (active) and 1.26 µM (active). `COc1cc(C(=O)Nc2ccc3c(c2)OCCO3)c(-n2cnnn2)cc1OC` was tested, and the “activity, negative = inhibition” value was -8.95%. In the case of `CSCC[C@@H]1NC(=O)C/C=C\[C@@H](C)COC(=O)[C@@H](C)COC1=O`, the “activity, negative = inhibition” value is reported as 14.5% [at 11.4 µM]. In the case of `C[n+]1cc2c3c(ccc2c2ccc4cc5c(cc4c21)OCO5)OCO3`, the “activity, negative = inhibition” value is reported as -18.7%. With `Cc1cc(Oc2ccc(-c3ccccc3)cc2)nc(N2CCOCC2)n1` the AC50 was 3.98 µM (active). For `C[C@@H](C(=O)Cc1ccc2ccccc2c1)[C@@H]1C[C@@]1(C)[C@@H](NP(=O)(c1ccccc1)c1ccccc1)c1ccccc1`, the AC50 was 3.16 µM (active). In the case of `CCOC(=O)c1c(-c2ccc(OC)cc2)csc1NC(=O)CCN1C(=O)c2ccccc2C1=O`, the AC50 is reported as 1.41 µM (active). `O=C(NCCCN1CCOCC1)c1cc2c(s1)CSC2` was tested, and the “activity, negative = inhibition” value was -20.3%.
